Laboratory results from PubChem BioAssay AID1018 (Sanford-Burnham Center for Chemical Genomics, 2008).
Hit rate of the full screen: of about 200,000 compounds, about 15 (0.007%) were called active. What follows is part of a selection rich in actives, with near analogues and random picks from the rest. A number with no mark means an inactive call. No stated cut-off is given here; in the data, active means displacement above about 50%; inactive means the rest.

Each compound was assayed against E3 ubiquitin-protein ligase XIAP (Homo sapiens) (UniProt P98170) (assay: XIAP antagonists, biochemical, IAP family, fluorescence polarization (AID 1018)). Conditions: XIAP BIR domain, fluorescence polarization peptide displacement; at 20 µM; stronger effect = higher value.
Chain of E3 ubiquitin-protein ligase XIAP (Homo sapiens) (P98170 whole entry, looked up, the tested form may be a part): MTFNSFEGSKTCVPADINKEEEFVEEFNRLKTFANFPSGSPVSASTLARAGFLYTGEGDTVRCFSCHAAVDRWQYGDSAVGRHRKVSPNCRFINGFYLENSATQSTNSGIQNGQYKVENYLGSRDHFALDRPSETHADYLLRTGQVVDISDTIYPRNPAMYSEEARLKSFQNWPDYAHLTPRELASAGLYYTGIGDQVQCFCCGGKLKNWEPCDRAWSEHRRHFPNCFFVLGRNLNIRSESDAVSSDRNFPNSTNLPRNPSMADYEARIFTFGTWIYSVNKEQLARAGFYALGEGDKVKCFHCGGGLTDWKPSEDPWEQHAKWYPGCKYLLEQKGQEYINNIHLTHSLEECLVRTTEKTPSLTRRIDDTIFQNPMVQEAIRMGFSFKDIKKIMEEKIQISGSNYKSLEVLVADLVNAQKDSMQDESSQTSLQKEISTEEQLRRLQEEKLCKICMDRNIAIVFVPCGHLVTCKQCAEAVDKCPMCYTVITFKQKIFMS
CN1C(=O)NC(=O)[C@]2(Cc3ccccc3N3CCN(c4ccccc4)CC32)C1=O (stereo not given in full) was tested, and the displacement was -2.4%. For Cc1ccc(-c2nc3ccccc3c(=O)n2-c2ccccn2)cc1, the displacement was -3%. With CN1C(=O)N(C)C(=O)C2(Cc3cc(N)ccc3N3CCN(c4ccccc4F)CC32)C1=O (stereo not given) the displacement was 55.4% (active). Compound CN1C(=O)N(C)C(=O)C2(Cc3ccccc3N3CCOCC32)C1=O (stereo not given) has a displacement of -5.1%. CCCCCSc1cc(OC)c(CCN(C)C)cc1OC was tested, and the displacement was -2.2%.
